From PMC9838217, “Structure of SALL4 zinc finger domain reveals link between AT-rich DNA binding and Okihiro syndrome” come the findings set out here.

Where a chain is given by its changes, count along the chain named.

Assay [1] has as its target T1, SALL4 ZFC4 R900W (HT-SELEX) (Mus musculus, UniProt Q8BX22 870-940, R900W).
T1 sequence: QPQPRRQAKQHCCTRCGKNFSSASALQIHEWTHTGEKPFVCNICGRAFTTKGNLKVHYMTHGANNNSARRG
Put plainly: HT-SELEX; high values mean tight binding. As to conditions: protein: recombinant; vector His6-GST; dsDNA, one strand shown. An outline of the steps: (§1)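 Library DNA (1.5 µg in cycle one, 200 ng in later cycles) was incubated with 1 µg of purified recombinant mouse SALL4 zinc finger cluster 4, residues 870–940, in 100 µl buffer (10 mM Tris–HCl pH 7.5, 50 mM NaCl, poly(dI-dC), DTT) at room temperature for 10 min. Up to 6 rounds of Ni2+ bead capture, washing, PCR amplification and reselection were run in triplicate. Reads from MiSeq sequencing were scanned for 6-mers. For each canonical k-mer, binding signal is its read fraction as fold change versus the original random library.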

The target in assay [2] is T2, SALL4 ZFC4 G921D (HT-SELEX) (Mus musculus, UniProt Q8BX22 870-940, G921D).
T2 sequence: T1 sequence with W31R, G52D
Put plainly: HT-SELEX; high values mean tight binding. As to conditions: protein: recombinant; vector His6-GST; dsDNA, one strand shown. A digest of the protocol:
as §1

For GCCGGC, the figures for the binding signal in assay [1] and in assay [2] were 0.0318 ± 0.0022 fold-change vs cycle 0 and 0.112 ± 0.0697 fold-change vs cycle 0, respectively.
With CTGTGC, the binding signal in assay [1] is 0.34 ± 0.0263 fold-change vs cycle 0; in assay [2] it was 0.471 ± 0.046 fold-change vs cycle 0.
Consider CCGTGC, for which the binding signal in assay [1] was found to be 0.143 ± 0.00796 fold-change vs cycle 0; in assay [2] it was 0.251 ± 0.0641 fold-change vs cycle 0.
The corresponding values for CGGACG are 0.164 ± 0.00531 fold-change vs cycle 0 and 0.264 ± 0.055 fold-change vs cycle 0.
The like results for CTCTTA were, in that order, 1.6 ± 0.108 fold-change vs cycle 0 and 1.46 ± 0.111 fold-change vs cycle 0.
The corresponding values for ATGGCG are 0.236 ± 0.0151 fold-change vs cycle 0 and 0.371 ± 0.0568 fold-change vs cycle 0.
For CTGGCA, the binding signal in assay [1] was determined as 0.281 ± 0.0156 fold-change vs cycle 0; in assay [2], 0.413 ± 0.0619 fold-change vs cycle 0.
AAGCCC: the results for the binding signal in assay [1] and in assay [2] were 0.353 ± 0.015 fold-change vs cycle 0 and 0.475 ± 0.062 fold-change vs cycle 0, respectively.
The like results for AACGGC were, in that order, 0.225 ± 0.0115 fold-change vs cycle 0 and 0.356 ± 0.0593 fold-change vs cycle 0.
The like results for GCCCGA were, in that order, 0.125 ± 0.0121 fold-change vs cycle 0 and 0.243 ± 0.0758 fold-change vs cycle 0.
The like results for ATCGCC were, in that order, 0.24 ± 0.00657 fold-change vs cycle 0 and 0.401 ± 0.088 fold-change vs cycle 0.
As to CGTCCC, the binding signal in assay [1] amounted to 0.238 ± 0.0171 fold-change vs cycle 0; in assay [2] it was 0.351 ± 0.0721 fold-change vs cycle 0.
The like results for CCCCAC were, in that order, 0.272 ± 0.0152 fold-change vs cycle 0 and 0.375 ± 0.0668 fold-change vs cycle 0.
For CCCCAG, the binding signal stood at 0.289 ± 0.0372 fold-change vs cycle 0 in assay [1] and 0.38 ± 0.0427 fold-change vs cycle 0 in assay [2].
The corresponding values for CATGGC are 0.357 ± 0.0224 fold-change vs cycle 0 and 0.495 ± 0.0505 fold-change vs cycle 0.
The like results for CGCGAC were, in that order, 0.088 ± 0.0103 fold-change vs cycle 0 and 0.202 ± 0.0599 fold-change vs cycle 0.
The corresponding values for AGGCCT are 0.384 ± 0.0275 fold-change vs cycle 0 and 0.516 ± 0.0785 fold-change vs cycle 0.
For the sequence GGCCCC, the figures for the binding signal in assay [1] and in assay [2] were 0.0767 ± 0.0129 fold-change vs cycle 0 and 0.183 ± 0.0665 fold-change vs cycle 0, respectively.
The corresponding values for ATCGCG are 0.221 ± 0.00468 fold-change vs cycle 0 and 0.363 ± 0.0564 fold-change vs cycle 0.
The like results for CAGCCA were, in that order, 0.309 ± 0.0234 fold-change vs cycle 0 and 0.442 ± 0.0984 fold-change vs cycle 0.
The like results for CCCGAG were, in that order, 0.2602 ± 0.00145 fold-change vs cycle 0 and 0.386 ± 0.0692 fold-change vs cycle 0.
For the sequence CAGCGC, the binding signal in assay [1] is 0.0744 ± 0.00642 fold-change vs cycle 0; in assay [2] it was 0.177 ± 0.0788 fold-change vs cycle 0.
Consider ACGCGG, for which the binding signal turned out to be 0.111 ± 0.0165 fold-change vs cycle 0 in assay [1] and 0.205 ± 0.0613 fold-change vs cycle 0 in assay [2].
The corresponding values for CGGCAA are 0.19 ± 0.00924 fold-change vs cycle 0 and 0.324 ± 0.0774 fold-change vs cycle 0.
The like results for GATGCC were, in that order, 0.3346 ± 0.00318 fold-change vs cycle 0 and 0.49 ± 0.0663 fold-change vs cycle 0.
Turning to AGAGCC, the binding signal in assay [1] was 0.335 ± 0.0199 fold-change vs cycle 0; in assay [2], 0.505 ± 0.0782 fold-change vs cycle 0.
The corresponding values for CCCACG are 0.214 ± 0.0117 fold-change vs cycle 0 and 0.319 ± 0.0528 fold-change vs cycle 0.
Take CTGCCC: the binding signal in assay [1] amounted to 0.166 ± 0.00951 fold-change vs cycle 0; in assay [2], 0.291 ± 0.0763 fold-change vs cycle 0.
Take CGATCG: the binding signal is 0.329 ± 0.0324 fold-change vs cycle 0 in assay [1] and 0.53 ± 0.115 fold-change vs cycle 0 in assay [2].
The corresponding values for GAGCCC are 0.184 ± 0.0121 fold-change vs cycle 0 and 0.331 ± 0.0823 fold-change vs cycle 0.
The like results for GTGCCA were, in that order, 0.266 ± 0.0277 fold-change vs cycle 0 and 0.416 ± 0.0672 fold-change vs cycle 0.
Consider CCACGC, for which the binding signal turned out to be 0.141 ± 0.0119 fold-change vs cycle 0 in assay [1] and 0.248 ± 0.0561 fold-change vs cycle 0 in assay [2].
The like results for ACGCTC were, in that order, 0.345 ± 0.00842 fold-change vs cycle 0 and 0.503 ± 0.071 fold-change vs cycle 0.
On to ACGGCC, for which the binding signal was found to be 0.0993 ± 0.00797 fold-change vs cycle 0 in assay [1] and 0.206 ± 0.0649 fold-change vs cycle 0 in assay [2].
The like results for AGCTCG were, in that order, 0.347 ± 0.0155 fold-change vs cycle 0 and 0.487 ± 0.0527 fold-change vs cycle 0.
AGGCTG: the results for the binding signal in assay [1] and in assay [2] were 0.37 ± 0.0148 fold-change vs cycle 0 and 0.493 ± 0.0564 fold-change vs cycle 0, respectively.
The like results for GCGGCC were, in that order, 0.0274 ± 0.00551 fold-change vs cycle 0 and 0.107 ± 0.0539 fold-change vs cycle 0.
The corresponding values for CGACAC are 0.316 ± 0.0105 fold-change vs cycle 0 and 0.48 ± 0.0742 fold-change vs cycle 0.
Take GCACCC: the binding signal in assay [1] worked out at 0.1961 ± 0.000728 fold-change vs cycle 0; in assay [2] it was 0.322 ± 0.0644 fold-change vs cycle 0.
The like results for AACGCG were, in that order, 0.226 ± 0.0175 fold-change vs cycle 0 and 0.329 ± 0.0589 fold-change vs cycle 0.
Consider CACGCC, for which the figures for the binding signal in assay [1] and in assay [2] were 0.137 ± 0.0218 fold-change vs cycle 0 and 0.251 ± 0.0597 fold-change vs cycle 0, respectively.
The like results for ACGGCG were, in that order, 0.0768 ± 0.0155 fold-change vs cycle 0 and 0.177 ± 0.0582 fold-change vs cycle 0.
The corresponding values for ATACGA are 1.27 ± 0.0333 fold-change vs cycle 0 and 1.26 ± 0.0263 fold-change vs cycle 0.
The corresponding values for CCCGCA are 0.139 ± 0.0116 fold-change vs cycle 0 and 0.246 ± 0.066 fold-change vs cycle 0.
In the case of AGCCCC, the binding signal in assay [1] was found to be 0.191 ± 0.0184 fold-change vs cycle 0; in assay [2] it was 0.329 ± 0.0672 fold-change vs cycle 0.
The corresponding values for GCTGGA are 0.37 ± 0.0454 fold-change vs cycle 0 and 0.484 ± 0.0925 fold-change vs cycle 0.
As to CCGCGA, the binding signal in assay [1] stood at 0.102 ± 0.00288 fold-change vs cycle 0; in assay [2], 0.221 ± 0.0689 fold-change vs cycle 0.
In the case of CACAGC, the binding signal in assay [1] was 0.324 ± 0.0122 fold-change vs cycle 0; in assay [2], 0.442 ± 0.0707 fold-change vs cycle 0.
The corresponding values for AGTGCG are 0.276 ± 0.0168 fold-change vs cycle 0 and 0.407 ± 0.068 fold-change vs cycle 0.
For the sequence ACTGCG, the binding signal in assay [1] is 0.289 ± 0.0171 fold-change vs cycle 0; in assay [2], 0.407 ± 0.0604 fold-change vs cycle 0.
The like results for AAGCGG were, in that order, 0.29 ± 0.026 fold-change vs cycle 0 and 0.396 ± 0.0731 fold-change vs cycle 0.
CGCAGA: the values for the binding signal in assay [1] and in assay [2] were 0.265 ± 0.0309 fold-change vs cycle 0 and 0.379 ± 0.0778 fold-change vs cycle 0, respectively.
CGCCTC: the figures for the binding signal in assay [1] and in assay [2] were 0.152 ± 0.0261 fold-change vs cycle 0 and 0.277 ± 0.0696 fold-change vs cycle 0, respectively.
The like results for CGACCA were, in that order, 0.322 ± 0.0112 fold-change vs cycle 0 and 0.456 ± 0.0665 fold-change vs cycle 0.
The corresponding values for CGATGC are 0.312 ± 0.0118 fold-change vs cycle 0 and 0.454 ± 0.0801 fold-change vs cycle 0.
The like results for CCTCGC were, in that order, 0.171 ± 0.0115 fold-change vs cycle 0 and 0.295 ± 0.0773 fold-change vs cycle 0.
As for AGCGCC, the binding signal in assay [1] worked out at 0.0655 ± 0.00477 fold-change vs cycle 0; in assay [2], 0.179 ± 0.0733 fold-change vs cycle 0.
The corresponding values for CGGCCA are 0.0795 ± 0.00952 fold-change vs cycle 0 and 0.19 ± 0.0619 fold-change vs cycle 0.
Take CGGCTC: the values for the binding signal in assay [1] and in assay [2] were 0.124 ± 0.00754 fold-change vs cycle 0 and 0.242 ± 0.0735 fold-change vs cycle 0, respectively.
For the sequence CGGGGC, the binding signal stood at 0.0617 ± 0.00701 fold-change vs cycle 0 in assay [1] and 0.163 ± 0.0639 fold-change vs cycle 0 in assay [2].
